# Results filed as inconclusive are left out. The source made the active and inactive calls. The calls were made as follows, unless noted: active = hit-call score of the fitted dose curve at least 0.9, where 1 is the maximum; inconclusive = response in the unintended direction; inactive = score below 0.9.
# Tests used:
# [1] = target: rat Opioid Receptor, Non-selective Binding, Oprm1 (gene 25601) (UniProt P33535); experiment: NVS_GPCR_rOpiate_NonSelective: NovaScreen (NVS) G Protein-Coupled Receptor Assay for rat Opioid Receptor, Non-selective Binding (AID 2283318)
# In short: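 Rat forebrain membranes, cell-free radioligand binding with filter-based scintillation counting, read 1.5 h after dosing. Primary screen in duplicate at 25 uM; actives retested in concentration series. Loss of signal versus DMSO baseline scored.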
# [2] = target: Sodium channel protein type 1 subunit alpha (Rattus norvegicus) (UniProt P04774); experiment: NVS_IC_rNaCh_site2: NovaScreen (NVS) Ion Channel Assay for rat Sodium Channel, Site 2 (NaCh) (AID 2283322);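 also: hit means loss of radioligand binding signal relative to DMSO so AC50 marks displacement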
# In short: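 Membranes: rat forebrain. Format: competitive radioligand displacement, filter separation, scintillation readout, 1 h exposure. Primary screen in duplicate at 25 uM; actives retested in concentration series.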
# [3] = target: human Peripheral-type Benzodiazepine Receptor (PBR), TSPO (gene 706) (UniProt P30536); experiment: NVS_MP_hPBR: NovaScreen (NVS) Membrane Protein Assay for human Peripheral-type Benzodiazepine Receptor (PBR) (AID 2283331);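 also: hits reduce radioligand binding relative to DMSO baseline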
# In short: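 Radioligand displacement on human colonic cell membranes, 1 h incubation; bound radioactivity by filtration and scintillation counting. Primary screen in duplicate at 25 uM single concentration, actives followed up in concentration series; loss of binding versus DMSO.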
# [4] = target: Voltage-gated inwardly rectifying potassium channel KCNH2 (Homo sapiens) (UniProt Q12809); experiment: NVS_IC_hKhERGCh: NovaScreen (NVS) Ion Channel Assay for human Potassium Channel ERG (KhERGCh) (AID 2283333)
# In short: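 Cell-free radioligand competition binding on hERG protein extracted from CHO cells, read by filter-based scintillation counting 0.75 h after dosing. Primary screen at 25 uM in duplicate, actives followed in concentration series. Signal loss fitted versus DMSO.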
# [5] = target: rat Peripheral-type Benzodiazepine Receptor (PBR), Tspo (gene 24230) (UniProt P16257); experiment: NVS_MP_rPBR: NovaScreen (NVS) Membrane Protein Assay for rat Peripheral-type Benzodiazepine Receptor (PBR) (AID 2283335)
# In short: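 Radioligand displacement, rat kidney membrane prep, 1 h exposure, filter-based scintillation read; DMSO baseline, loss-of-signal scored. Primary screen at 25 uM in duplicate, actives followed up in concentration series.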
# [6] = NVS_IC_rCaBTZCHL: NovaScreen (NVS) Ion Channel Assay for Calcium Channel, Type L, Benzothiazepine Site (CaBTZCHL) (AID 2283337)
# In short: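 Competitive displacement of a site-specific radioligand from rat cortex membranes, measured as signal loss against DMSO baseline by filter radiodetection after 1.5 h. Single-point 25 uM primary screen.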
# [7] = target: Small conductance calcium-activated potassium channel protein 1 (Rattus norvegicus) (UniProt P70606); experiment: NVS_IC_rKCaCh: NovaScreen (NVS) Ion Channel Assay for rat Potassium Channel, Ca2+ Act., VI (KCaCh) (AID 2283336)
# In short: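 Radioligand binding to rat forebrain membranes, cell-free, read 1 hour after dosing by filter-based scintillation counting. Compounds first run in duplicate at 25 uM, actives then in concentration series; loss of signal vs DMSO indicates displacement.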
# [8] = NVS_IC_rCaDHPRCh_L: NovaScreen (NVS) Ion Channel Assay for rat Calcium Channel, Type L, Dihydropyridine Site (CaDHPRCh_L) (AID 2283320)
# In short: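 Radioligand binding to dihydropyridine site on rat cortical membranes, filter-based scintillation counting, 1 h after dosing. Screened in duplicate at 25 uM; actives rerun in concentration-response up to 50 uM. Loss of signal versus DMSO baseline.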
# [9] = target: rat Vasopressin 1 Receptor (V1), Avpr1a (gene 25107) (UniProt P30560); experiment: NVS_GPCR_rV1: NovaScreen (NVS) G Protein-Coupled Receptor Assay for rat Vasopressin 1 Receptor (V1) (AID 2283316)
# In short: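 Radioligand binding on rat liver membranes, 1.5 h incubation, filter-based scintillation counting. Single 25 uM screen in duplicate; chemicals meeting threshold (e.g. 30% inhibition) run in concentration-response up to 50 uM.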
# [10] = target: rat Neonicotinoid receptor (NNR), Chrna7 (gene 25302) (UniProt Q05941); experiment: NVS_LGIC_rNNR_BungSens: NovaScreen (NVS) Ligand-Gated Ion Channel Assay for rat Neonicotinoid receptor (NNR) (AID 2283315)
# In short: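 Radioligand displacement binding on rat cortical membranes, 2.5 h incubation, filtration and scintillation counting. Loss of specific binding fitted relative to DMSO.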
# [11] = target: bovine Gamma-Aminobutyric Acid Type A Receptor BDZ, alpha 5 site (GABARa5), GABRA5 (gene 523515) (UniProt Q08E50); experiment: NVS_LGIC_bGABARa5: NovaScreen (NVS) Ligand-Gated Ion Channel Assay for bovine Gamma-Aminobutyric Acid Type A Receptor BDZ, alpha 5 site (GABARa5) (AID 2283323)
# In short: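 Radioligand competitive displacement binding on bovine hippocampal membranes, read 1 hr after dosing by filter-based scintillation counting. Primary screen at 25 uM in duplicate; actives (e.g. ≥30% inhibition) then run in concentration-response up to 50 uM.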
# NCBI gene 24521 = experiment: NVS_IC_rKATPCh: NovaScreen (NVS) Ion Channel Assay for rat Potassium Channel, ATP-Sensitive (KATPCh) (AID 2283319)
# In short: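 Rat cortical membranes; radioligand binding at ATP-sensitive K channel site, filter-based scintillation counting 2 h after dosing. Single-point duplicate screen at 25 uM, hits rerun in concentration-response up to 50 uM; loss of signal versus DMSO.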
# [12] = target: rat Thyrotropin Releasing Hormone Receptor (TRH), Trhr (gene 25570) (UniProt Q01717); experiment: NVS_GPCR_rTRH: NovaScreen (NVS) G Protein-Coupled Receptor Assay for rat Thyrotropin Releasing Hormone Receptor (TRH) (AID 2283329);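 also: hit means lower bound tracer signal versus DMSO baseline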
# In short: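 Rat forebrain membrane prep, radioligand displacement, filter scintillation readout at 4 h. Single conc 25 uM, duplicate; actives retested as concentration series. DMSO = negative control/baseline.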
# [13] = target: human Serotonin, 5-Hydroxytryptamine Receptor 3 (5HT3), HTR3A (gene 3359) (UniProt P46098); experiment: NVS_LGIC_h5HT3: NovaScreen (NVS) Ligand-Gated Ion Channel Assay for human Serotonin, 5-Hydroxytryptamine Receptor 3 (5HT3) (AID 2283325)
# In short: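 Radioligand displacement binding to human 5-HT3 from HEK293 membranes, read by filter-based scintillation counting after 1 h. Screen at 25 uM in duplicate; chemicals passing threshold were retested in concentration-response up to 50 uM.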
# [14] = target: rat Glutamate, AMPA Site (AMPA), Gria1 (gene 50592) (UniProt P19490); experiment: NVS_LGIC_rAMPA: NovaScreen (NVS) Ligand-Gated Ion Channel Assay for rat Glutamate, AMPA Site (AMPA) (AID 2283324)
# In short: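 Rat forebrain membranes; radioligand binding read 1 h after dosing by filtration and scintillation counting. Duplicate single-point screen at 25 uM, then concentration-response to 50 uM for threshold hits (e.g. 30% inhibition); loss of signal vs DMSO.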
# [15] = target: human Constitutive Androstane Receptor (CAR), NR1I3 (gene 9970) (UniProt Q14994); experiment: NVS_NR_hCAR_Agonist: NovaScreen (NVS) Nuclear Receptor Binding Assay for human Constitutive Androstane Receptor Agonism (CAR) (AID 2283328)
# In short: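 Cell-free TR-FRET binding readout with extracted human CAR protein, read 1 h after dosing. Gain of signal fitted against DMSO baseline. Single-concentration duplicates at 25 uM, then concentration-response up to 50 uM for actives.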
# [16] = target: Glutamate receptor ionotropic, kainate 1 (Rattus norvegicus) (UniProt P22756); experiment: NVS_IC_rKAR: NovaScreen (NVS) Ion Channel Assay for rat Kainic Acid Receptors (KAR) (AID 2283334; active = hit-call score of the fitted dose curve at least 0.9, where 1 is the maximum; inactive = score below 0.9)
# In short: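 Radioligand displacement binding using rat forebrain membranes, 1 h incubation, filter-based scintillation counting. Screened in duplicate at 25 uM, with actives retested in concentration-response up to 50 uM; fitted against DMSO.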
# [17] = target: rat Glutamate, NMDA Agonist Site (GluNMDA), Grin1 (gene 24408) (UniProt P35439); experiment: NVS_LGIC_rGluNMDA_Agonist: NovaScreen (NVS) Ligand-Gated Ion Channel Assay for rat Glutamate, NMDA Agonist Site (GluNMDA) (AID 2283327)
# In short: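 Rat forebrain membranes, radioligand binding in the agonist-site protocol; 1 h after dosing; filter-based scintillation counting. Single-concentration duplicate screen at 25 uM, then concentration-response up to 50 uM for actives; gain-of-signal vs DMSO.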
# Chain of Small conductance calcium-activated potassium channel protein 1 (Rattus norvegicus) (P70606 whole entry, looked up): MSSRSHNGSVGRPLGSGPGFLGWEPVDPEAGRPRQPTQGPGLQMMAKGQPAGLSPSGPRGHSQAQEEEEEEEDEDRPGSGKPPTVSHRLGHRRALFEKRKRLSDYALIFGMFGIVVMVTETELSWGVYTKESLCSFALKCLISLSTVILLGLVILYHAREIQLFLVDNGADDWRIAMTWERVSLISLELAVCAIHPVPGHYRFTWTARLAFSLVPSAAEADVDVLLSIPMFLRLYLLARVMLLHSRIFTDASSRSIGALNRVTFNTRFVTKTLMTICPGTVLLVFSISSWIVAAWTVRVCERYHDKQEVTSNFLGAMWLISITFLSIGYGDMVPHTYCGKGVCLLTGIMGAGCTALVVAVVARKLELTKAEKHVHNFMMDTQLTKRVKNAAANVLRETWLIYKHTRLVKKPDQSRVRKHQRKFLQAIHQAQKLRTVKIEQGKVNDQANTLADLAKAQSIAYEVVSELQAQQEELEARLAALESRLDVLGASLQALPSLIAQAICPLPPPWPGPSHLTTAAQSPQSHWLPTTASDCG
# Chain of rat Thyrotropin Releasing Hormone Receptor (TRH), Trhr (gene 25570) (Q01717 whole entry, looked up): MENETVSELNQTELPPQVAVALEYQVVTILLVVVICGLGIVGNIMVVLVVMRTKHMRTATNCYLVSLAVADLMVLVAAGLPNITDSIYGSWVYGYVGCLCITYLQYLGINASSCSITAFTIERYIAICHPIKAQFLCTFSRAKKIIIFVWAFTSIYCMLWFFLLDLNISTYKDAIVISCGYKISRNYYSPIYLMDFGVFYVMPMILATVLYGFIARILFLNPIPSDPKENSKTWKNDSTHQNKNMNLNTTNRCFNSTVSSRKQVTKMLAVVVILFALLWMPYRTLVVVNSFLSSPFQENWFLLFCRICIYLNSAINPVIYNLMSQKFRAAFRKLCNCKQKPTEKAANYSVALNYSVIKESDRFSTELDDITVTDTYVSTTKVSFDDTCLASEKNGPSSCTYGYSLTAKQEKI
# Chain of Glutamate receptor ionotropic, kainate 1 (Rattus norvegicus) (P22756 whole entry, looked up): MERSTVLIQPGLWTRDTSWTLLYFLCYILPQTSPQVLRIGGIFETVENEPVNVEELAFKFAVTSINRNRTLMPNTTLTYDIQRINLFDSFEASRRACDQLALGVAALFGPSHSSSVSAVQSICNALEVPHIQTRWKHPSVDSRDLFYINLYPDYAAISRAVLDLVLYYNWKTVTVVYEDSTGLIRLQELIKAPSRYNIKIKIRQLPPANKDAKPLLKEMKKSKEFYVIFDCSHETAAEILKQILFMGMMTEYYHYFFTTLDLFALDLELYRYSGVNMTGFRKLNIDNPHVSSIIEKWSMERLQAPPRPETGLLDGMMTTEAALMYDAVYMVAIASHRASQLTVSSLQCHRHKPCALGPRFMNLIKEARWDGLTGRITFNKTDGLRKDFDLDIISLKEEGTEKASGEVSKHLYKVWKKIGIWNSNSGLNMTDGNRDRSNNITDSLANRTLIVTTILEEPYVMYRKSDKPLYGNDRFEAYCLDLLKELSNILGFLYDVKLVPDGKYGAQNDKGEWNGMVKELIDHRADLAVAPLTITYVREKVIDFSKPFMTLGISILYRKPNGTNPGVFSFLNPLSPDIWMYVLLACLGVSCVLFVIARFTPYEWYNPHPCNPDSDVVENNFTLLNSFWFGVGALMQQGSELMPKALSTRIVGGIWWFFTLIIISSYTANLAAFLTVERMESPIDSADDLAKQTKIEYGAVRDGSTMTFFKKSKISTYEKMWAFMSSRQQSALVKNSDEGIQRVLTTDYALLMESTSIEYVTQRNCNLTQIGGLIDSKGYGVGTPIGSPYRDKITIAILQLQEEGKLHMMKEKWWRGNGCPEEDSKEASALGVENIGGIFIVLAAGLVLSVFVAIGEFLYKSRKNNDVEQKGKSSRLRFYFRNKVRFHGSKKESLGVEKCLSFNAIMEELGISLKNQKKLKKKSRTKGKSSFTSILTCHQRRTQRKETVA
# Chain of rat Peripheral-type Benzodiazepine Receptor (PBR), Tspo (gene 24230) (P16257 whole entry, looked up): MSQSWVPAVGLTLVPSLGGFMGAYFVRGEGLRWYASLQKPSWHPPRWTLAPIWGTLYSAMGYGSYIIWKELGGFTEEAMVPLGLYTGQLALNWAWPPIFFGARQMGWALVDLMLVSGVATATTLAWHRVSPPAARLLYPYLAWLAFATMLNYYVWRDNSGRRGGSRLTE
# Chain of human Peripheral-type Benzodiazepine Receptor (PBR), TSPO (gene 706) (P30536 whole entry, looked up): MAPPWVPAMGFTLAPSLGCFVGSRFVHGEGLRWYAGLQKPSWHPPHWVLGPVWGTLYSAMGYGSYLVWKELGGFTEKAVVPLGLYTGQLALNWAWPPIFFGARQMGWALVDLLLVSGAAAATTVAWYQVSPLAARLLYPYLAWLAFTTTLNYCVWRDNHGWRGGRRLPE
# Chain of rat Opioid Receptor, Non-selective Binding, Oprm1 (gene 25601) (P33535 whole entry, looked up): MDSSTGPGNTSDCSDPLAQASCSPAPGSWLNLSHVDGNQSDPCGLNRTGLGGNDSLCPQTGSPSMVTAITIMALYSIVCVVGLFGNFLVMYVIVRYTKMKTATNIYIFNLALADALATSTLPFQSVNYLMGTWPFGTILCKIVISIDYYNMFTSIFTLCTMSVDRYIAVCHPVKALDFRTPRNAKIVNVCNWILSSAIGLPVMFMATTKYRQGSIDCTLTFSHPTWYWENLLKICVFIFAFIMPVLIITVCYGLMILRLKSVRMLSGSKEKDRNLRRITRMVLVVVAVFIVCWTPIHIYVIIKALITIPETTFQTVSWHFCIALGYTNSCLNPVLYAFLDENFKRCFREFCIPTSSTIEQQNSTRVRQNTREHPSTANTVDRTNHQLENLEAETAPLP
# Chain of Voltage-gated inwardly rectifying potassium channel KCNH2 (Homo sapiens) (Q12809 whole entry, looked up): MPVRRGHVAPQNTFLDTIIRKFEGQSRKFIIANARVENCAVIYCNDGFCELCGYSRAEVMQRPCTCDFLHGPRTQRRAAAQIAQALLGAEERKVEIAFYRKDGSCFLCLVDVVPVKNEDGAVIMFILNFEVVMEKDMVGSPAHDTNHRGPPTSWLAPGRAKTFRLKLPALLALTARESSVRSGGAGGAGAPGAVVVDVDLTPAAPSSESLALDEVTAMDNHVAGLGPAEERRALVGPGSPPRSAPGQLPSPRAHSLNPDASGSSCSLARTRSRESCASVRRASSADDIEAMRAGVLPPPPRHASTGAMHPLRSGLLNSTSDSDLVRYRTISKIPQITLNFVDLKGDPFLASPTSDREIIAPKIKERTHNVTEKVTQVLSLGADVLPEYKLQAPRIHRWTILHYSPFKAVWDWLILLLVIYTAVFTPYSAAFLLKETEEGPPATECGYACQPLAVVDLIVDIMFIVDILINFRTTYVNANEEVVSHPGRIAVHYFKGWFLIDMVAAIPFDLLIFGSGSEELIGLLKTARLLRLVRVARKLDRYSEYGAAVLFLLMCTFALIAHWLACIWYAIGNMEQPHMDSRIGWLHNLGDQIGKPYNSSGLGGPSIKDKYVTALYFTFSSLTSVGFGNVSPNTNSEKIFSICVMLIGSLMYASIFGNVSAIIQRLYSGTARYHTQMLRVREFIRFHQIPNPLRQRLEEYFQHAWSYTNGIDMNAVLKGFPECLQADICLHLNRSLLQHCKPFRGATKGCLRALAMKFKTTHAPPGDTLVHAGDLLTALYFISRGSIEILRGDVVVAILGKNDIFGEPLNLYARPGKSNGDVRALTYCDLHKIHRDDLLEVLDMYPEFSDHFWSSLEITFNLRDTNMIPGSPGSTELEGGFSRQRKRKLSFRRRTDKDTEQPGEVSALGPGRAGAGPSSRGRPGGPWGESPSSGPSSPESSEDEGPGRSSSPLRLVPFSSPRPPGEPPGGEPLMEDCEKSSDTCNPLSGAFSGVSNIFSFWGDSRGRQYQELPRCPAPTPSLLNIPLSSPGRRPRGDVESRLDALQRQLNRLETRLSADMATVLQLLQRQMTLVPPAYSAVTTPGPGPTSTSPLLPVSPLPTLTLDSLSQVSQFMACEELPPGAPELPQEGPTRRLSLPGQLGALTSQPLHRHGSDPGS
# Chain of human Serotonin, 5-Hydroxytryptamine Receptor 3 (5HT3), HTR3A (gene 3359) (P46098 whole entry, looked up): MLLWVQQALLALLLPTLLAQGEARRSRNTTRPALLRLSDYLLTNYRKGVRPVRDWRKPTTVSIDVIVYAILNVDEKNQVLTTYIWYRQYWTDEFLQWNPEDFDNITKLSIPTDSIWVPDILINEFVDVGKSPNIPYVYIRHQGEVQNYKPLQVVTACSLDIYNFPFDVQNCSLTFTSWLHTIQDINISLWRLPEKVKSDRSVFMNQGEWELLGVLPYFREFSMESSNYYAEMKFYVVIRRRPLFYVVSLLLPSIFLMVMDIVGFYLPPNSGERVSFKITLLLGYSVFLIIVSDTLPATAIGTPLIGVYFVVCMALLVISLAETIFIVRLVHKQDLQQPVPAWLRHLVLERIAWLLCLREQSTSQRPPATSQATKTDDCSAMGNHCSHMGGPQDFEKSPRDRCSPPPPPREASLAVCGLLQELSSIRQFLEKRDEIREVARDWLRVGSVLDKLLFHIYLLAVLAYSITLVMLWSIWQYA
# Chain of rat Vasopressin 1 Receptor (V1), Avpr1a (gene 25107) (P30560 whole entry, looked up): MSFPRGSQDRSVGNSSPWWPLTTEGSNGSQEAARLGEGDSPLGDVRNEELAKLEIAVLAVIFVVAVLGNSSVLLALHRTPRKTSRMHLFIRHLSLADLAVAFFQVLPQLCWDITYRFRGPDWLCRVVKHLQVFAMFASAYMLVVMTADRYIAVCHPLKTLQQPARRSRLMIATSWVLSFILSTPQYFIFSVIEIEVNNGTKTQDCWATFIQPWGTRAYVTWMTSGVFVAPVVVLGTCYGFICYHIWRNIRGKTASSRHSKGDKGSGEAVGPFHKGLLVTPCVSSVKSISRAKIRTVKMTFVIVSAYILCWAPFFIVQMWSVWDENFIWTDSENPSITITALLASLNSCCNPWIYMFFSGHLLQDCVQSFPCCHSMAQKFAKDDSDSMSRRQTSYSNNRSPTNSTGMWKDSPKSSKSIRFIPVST
structure (smiles),measurement,setting,value
O=C(N[C@@H](c1ccccc1)[C@@H]1CCCCN1)c1cccc(C(F)(F)F)c1Cl,AC50,[1],12.8 µM (active)
same,AC50,[2],1.27 µM (active)
same,AC50,[3],17.9 µM (active)
same,AC50,[4],32.9 µM (active)
same,AC50,[5],25 µM (active)
same,AC50,[6],0.967 µM (active)
O=C1OC(c2ccc(O)cc2)(c2ccc(O)cc2)c2ccccc21,AC50,[1],0.872 µM (active)
same,outcome,[7],inactive
CN(C)C(=O)NC1(c2ccccc2)CCN(CCC[C@]2(c3ccc(Cl)c(Cl)c3)CCCN(C(=O)c3ccccc3)C2)CC1,AC50,[1],2.23 µM (active)
same,AC50,[8],0.988 µM (active)
same,AC50,[2],0.327 µM (active)
same,AC50,[4],1.24 µM (active)
same,outcome,[7],inactive
same,AC50,[6],1.24 µM (active)
CCCCCCCCCC[N+](C)(C)[O-],AC50,[2],19.1 µM (active)
CC(=O)O,outcome,[9],inactive
O=C(O)c1cccnc1,outcome,[10],inactive
O=C1NC(=O)C(c2ccccc2)(c2ccccc2)N1,outcome,[2],inactive
CC(C)c1cccc(C(C)C)c1NC(=O)NS(=O)(=O)c1cc(C(C)(C)O)co1,outcome,[9],inactive
same,outcome,[11],inactive
COC(=O)[C@H]1[C@H]2C[C@@H]3c4[nH]c5cc(OC)ccc5c4CCN3C[C@H]2C[C@@H](OC(=O)c2cc(OC)c(OC)c(OC)c2)[C@@H]1OC,AC50,[1],8.39 µM (active)
same,AC50,[8],11.6 µM (active)
same,AC50,[2],5.49 µM (active)
same,outcome,[4],inactive
same,AC50,[6],6.93 µM (active)
Cc1cc(Cc2ccc(N)c(C)c2)ccc1N,outcome,NCBI gene 24521,inactive
same,outcome,[12],inactive
same,outcome,[3],inactive
same,outcome,[5],inactive
COc1ccc(C(=O)Nc2nc3ccccc3c(NCc3ccccc3)c2C#N)cc1,outcome,[11],inactive
CC(COCC(C)OC(=O)c1ccccc1)OC(=O)c1ccccc1 (centres undefined),outcome,[3],inactive
same,AC50,[5],17 µM (active)
Cc1cn([C@H]2C=C[C@@H](CO)O2)c(=O)[nH]c1=O,AC50,[13],8.81 µM (active)
O=C(O)c1[nH]n(-c2ccc(S(=O)(=O)O)cc2)c(=O)c1N=Nc1ccc(S(=O)(=O)O)cc1,outcome,[4],inactive
same,AC50,[6],10.4 µM (active)
C/C=C/C=C/C(=O)O,outcome,[13],inactive
CCCCCCCCCCCCCCOS(=O)(=O)O,AC50,[13],25 µM (active)
C#CC(O)C(CC)CCCC (centres undefined),outcome,[12],inactive
Cc1ccc(-c2cc(C(F)(F)F)nn2-c2ccc(S(N)(=O)=O)cc2)cc1,outcome,[5],inactive
O=[Si]=O,outcome,[12],inactive
O=Cc1ccccc1C=O,AC50,[14],13.5 µM (active)
CC(C)OC(=O)C(C)(C)Oc1ccc(C(=O)c2ccc(Cl)cc2)cc1,outcome,[15],inactive
CC(C)(O)c1ccc(CNC(=O)c2cccnc2Oc2ccc(F)cc2)cc1,AC50,[3],8.65 µM (active)
same,AC50,[5],4.31 µM (active)
OCC(O)CO,AC50,[13],25 µM (active)
c1ccc2occc2c1,outcome,[7],inactive
CC(=O)[C@@]1(O)CC[C@H]2[C@@H]3CCC4=CC(=O)CC[C@]4(C)[C@H]3CC[C@@]21C,outcome,[12],inactive
COC(=O)CCC(=O)OC,outcome,[16],inactive
Oc1ccc(O)cc1,outcome,[3],inactive
Cn1cnc2c1c(=O)[nH]c(=O)n2C,outcome,[2],inactive
same,outcome,[4],inactive
CC(C)COC(=O)CCCCC(=O)OCC(C)C,outcome,[16],inactive
CCCCCCC(CCCCCCCCCCC(=O)OCC(COC(C)=O)OC(C)=O)OC(C)=O (centres undefined),outcome,[3],inactive
same,outcome,[4],inactive
CC(C)NCC(O)c1ccc(O)c(O)c1 (centres undefined),outcome,[14],inactive
O=C(Oc1ccccc1)c1cccc(C(=O)Oc2ccccc2)c1,outcome,[16],inactive
CN(C)CCCN1c2ccccc2Sc2ccc(Cl)cc21,AC50,[2],1.96 µM (active)
same,AC50,[13],25 µM (active)
same,AC50,[17],25 µM (active)
same,AC50,[4],10.4 µM (active)
same,AC50,[6],2.52 µM (active)
O=C1CCCCC1,outcome,[12],inactive
CS(=O)(=O)c1ccc([C@@H](C[C@H]2CCC(=O)C2)C(=O)Nc2cnccn2)cc1Cl,outcome,[12],inactive
O=C(O)CN(CC(=O)O)CC(=O)O,AC50,[12],5.7 µM (active)
